# Screen size: about 1,400 compounds; about 10 (0.7%) were called active. The list is a sample of the results. Potency and affinity values are given separately. Values without a mark were called inactive. No rule for the calls is given here.
# Assay: viability loss in BHK-21 cells – cell-based, plate reader, cherry-pick samples, cytotoxicity control, dose response (AID 687030);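 also: cells were exposed to compound for three days before reading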
# Conditions: series mostly up to 19.5 µM; activity change, negative = toxicity: at the top concentration
row,Compound,"activity change, negative = toxicity"
1,O=C1CN(C(=O)COC(=O)c2c(F)cccc2Cl)c2ccccc2N1,7.85%
2,COc1ccc(NC(=O)COC(=O)c2c(C)noc2C)cc1Cl,-6.26%
3,C[C@H]1[C@H](c2ccccc2)C[C@@H](C(=O)O)C1(C)C,2.3%
4,COc1c(Cl)cc(Br)c(OC)c1C(=O)NC(=O)Nc1nc(C)cc(C)n1,-2.87%
5,CCCc1nc2c(C)cc(Br)cn2c1Cc1ccc(OC)cc1C,-5.06%
6,CCN(c1ccccc1)S(=O)(=O)c1ccc(C(=O)N2CCN(c3ccccc3F)CC2)cc1,-0.489%
7,CCCN1C[C@H](C)[C@H](OC)CN(C)C(=O)c2cc(NS(=O)(=O)c3cn(C)cn3)ccc2OC[C@@H]1C,0.807%
8,C#CCNC(=O)C[C@@H]1C[C@@]2(C(=O)OC)CCCCC=C2N(Cc2cccc3ccccc23)C1=O,0.38%
9,COc1ccc2c3c([nH]c2c1)[C@H](CO)N(C(=O)c1ccccc1)CC31CN(S(=O)(=O)c2cccs2)C1,0.044%
10,COc1cccc(S(=O)(=O)N2CC3(CN(C(=O)Nc4ccc(F)cc4)[C@H](CO)c4[nH]c5cc(OC)ccc5c43)C2)c1,-0.859%
11,COc1ccccc1NC(=O)N1CCN(c2ccccn2)CC1,0.23%
12,CCOC(=O)C[C@H]1c2ccccc2S(=O)(=O)N1c1ccccc1,7.34%
13,O=C(Nc1ccc(Cl)cc1)N(CCCN1CCOCC1)Cc1cccs1,-0.064%
14,NC[C@H](Cc1ccccc1)NCCCCC1CCCCC1,5.93%
15,CO[C@@H](CN(C)C(=O)c1cc(Cl)cc(Cl)c1)[C@H](C)CN(C(=O)Nc1ccc(F)cc1)[C@@H](C)CO,4.92%
16,COc1cccc(CNC(=O)[C@H]2CCCN2C(=O)C2CCCN2C(=O)c2ccc(OC)c(F)c2)c1 (stereo partly specified),5.15%
17,CCCNC(=O)[C@H]1[C@H](CO)[C@H]2Cn3c(cccc3=O)[C@H]2N1Cc1ccccc1Cl,-3.48% [at 21 µM]
18,COc1ccc(-c2sc3cc4c(cc3c2C#Cc2cncn2C)OCO4)cc1,-2.31%
19,CC(=O)Nc1cccc(OCCCNC(=O)c2ccc(C(C)(C)C)cc2)c1,-2.02%
20,CC(C)(C)c1ccc(C(=O)Nc2ccc3c(c2)C(=O)NC3=O)cc1,5.72%
21,CN1C(=O)c2cc(NC(=O)NCc3ccccc3)ccc2OC[C@H]2O[C@H](CC(=O)NCC3CCCCC3)CC[C@H]21,-2.23%
22,Cc1ccccc1OCCC(=O)OCC(=O)NCCc1ccc(S(N)(=O)=O)cc1,-0.913%
23,C[C@H](CO)N1C[C@H](C)[C@@H](CN(C)Cc2ccc3c(c2)OCO3)OCCCC[C@H](C)Oc2ccc(N(C)C)cc2C1=O,2.33%

row,Compound,"activity change, negative = toxicity"
1,CSc1ccccc1NC(=O)c1cc2c(=O)n3ccccc3nc2s1,2.33%
2,CCN(CC)CCCNc1nc(C)cc(COC)c1C#N,-3.72%
3,CCCCN(C(=O)c1ccc2c(c1)NC(=O)CS2)c1ccccc1,4.54%
4,O=C(OCc1ccccc1)N1CCCC2CC1c1ccccc12 (stereo unspecified),-1.75%
5,COc1cccc(OC)c1C(=O)N1CCN(Cc2c[nH]c3ccccc23)CC1,-1.55%
6,O=C(c1ccc(CNc2c(N3CCCC3)c(=O)c2=O)cc1)N1CCN(C2CCCCC2)CC1,-6.28%
7,CCOc1ccccc1-c1nnc(CS(=O)(=O)c2ccccc2)o1,1.34%
8,CCOC(=O)c1ccc(NC(=O)c2nc[nH]c2C(=O)NC2CCN(C(=O)OC(C)(C)C)CC2)cc1,1.41%
9,Cc1cccc(N(C)c2cc(C)nc3nc(C)nn23)c1,-4.81%
10,COCc1cccc(-c2csc(C(N)c3ccc(F)c(F)c3)n2)c1 (stereo unspecified),-4.14%
11,COc1ccc(S(=O)(=O)N2CCCCN3[C@H](CO)[C@H](c4ccc(C5=CCCC5)cc4)[C@@H]3C2)cc1,-2.71%
12,COC(=O)c1ccc(NC(=O)C2CC3CCC2C3)cc1 (stereo unspecified),-2.2%
13,COc1ccc(C2(C)CC(C)(C)Nc3ccccc32)cc1 (stereo unspecified),0.418%
14,CC(C)(O)C#Cc1ccc([C@@H]2[C@@H](CO)N3CCCCN(C(=O)c4ccc(F)cc4)C[C@@H]23)cc1,6.25%
15,O[C@@H]1CN(Cc2cccs2)[C@@H](c2ccccc2)C[C@H]1n1cc(-c2ccc(F)cc2)nn1,3.94%
16,COC(=O)c1c(NC(=O)CC2Sc3ccc(C(F)(F)F)cc3NC2=O)sc(C)c1C (stereo unspecified),3.54%
17,COC(=O)c1ccc2nc(-c3ccc(F)cc3)c(Cc3ccccc3OC)n2c1,4.29%
18,CC(C)C(NS(=O)(=O)c1ccc2c(c1)C(C)(C)C(=O)N2C)C(=O)NCc1ccccc1Cl (stereo unspecified),-2.05%
19,COc1ccc2c3c(n(C)c2c1)[C@H](CO)N(C(=O)Nc1ccccc1F)CC31CN(C)C1,2.87% [at 21 µM]
20,C[C@H]1CN([C@@H](C)CO)C(=O)c2cc(NC(=O)CCCN(C)C)ccc2O[C@@H]1CN(C)S(=O)(=O)c1ccc(Cl)cc1,11.6% [at 21 µM]
21,Cc1ccccc1OCCCCN1CCCCC1,-3.74%
22,Cc1ccc(SC[C@H](Cc2ccccc2)N2CC[C@@H](C)CCC2=O)cc1,13.1% [at 10 µM]
23,CC(C)c1ccc(NC(=O)Nc2nc(C(N)c3ccccc3Cl)cs2)cc1 (stereo unspecified),1.49%

# — PubChem BioAssay AID687030 (Broad Institute, 2013)
